# In the supplement of paper PMC8728848:
# Many of the other results were omitted from the sample, so the strongest signals are more common in it than they were.
# Key:
# Assay in all cases: glycan array binding signal (z-score within array); higher = stronger binding
# Conditions in all cases: glycan notation: IUPAC condensed, linker removed
# [1] = target: Fuc(a1-2)Gal(b1-4)GlcNAc(b1-2)Man(a1-3)[Fuc(a1-2)Gal(b1-4)GlcNAc(b1-2)Man(a1-6)]Man(b1-4)GlcNAc(b1-4)[Fuc(a1-6)]GlcNAc
# Procedure, shortened: (§1)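 Arrays were curated from the Consortium for Functional Glycomics database, 3228 in total, and kept only where the protein sequence was available. Binding is expressed as a within-array Z-score. This score was averaged across arrays of the same protein sequence at different concentrations or buffers and across linkers, and negative values can be read as non-binding.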
# [2] = target: Fuc(a1-2)[Gal(a1-3)]Gal(b1-3)GalNAc
# Procedure, shortened: as §1
# [3] = target: Fuc(a1-2)[Gal(a1-4)]Gal(b1-4)GlcNAc
# Procedure, shortened: as §1
# [4] = target: Fuc(a1-2)[GalNAc(a1-3)]Gal(b1-4)Glc
# Procedure, shortened: as §1
# [5] = target: Fuc(a1-2)[GalNAc(a1-3)]Gal(b1-4)[Fuc(a1-3)]GlcNAc(b1-3)GalNAc
# Procedure, shortened: as §1
# [6] = target: Fuc(a1-3)[GalNAc(b1-4)]GlcNAc
# Procedure, shortened: as §1
# Gal(a1-3)GalNAc = target: Gal(a1-3)GalNAc
# Procedure, shortened: as §1
# [7] = target: Gal(a1-3)[Gal(a1-4)]Gal(b1-4)GlcNAc
# Procedure, shortened: as §1
# Gal(a1-4)Gal(b1-4)Glc = target: Gal(a1-4)Gal(b1-4)Glc
# Procedure, shortened: as §1
# Gal(b1-2)Gal = target: Gal(b1-2)Gal
# Procedure, shortened: as §1
# [8] = target: Gal(b1-3)GalNAc(b1-4)Gal(b1-4)Glc
# Procedure, shortened: as §1
# Gal(b1-3)GlcNAc = target: Gal(b1-3)GlcNAc
# Procedure, shortened: as §1
# [9] = target: Gal(b1-3)GlcNAc(b1-2)Man(a1-3)[Gal(b1-3)GlcNAc(b1-2)Man(a1-6)]Man(b1-4)GlcNAc(b1-4)GlcNAc
# Procedure, shortened: as §1
# [10] = target: Gal(b1-3)GlcNAc(b1-3)Gal(b1-4)Glc
# Procedure, shortened: as §1
# [11] = target: Gal(b1-3)GlcNAc(b1-3)Gal(b1-4)GlcNAc(b1-3)Gal(b1-4)GlcNAc(b1-2)[Gal(b1-3)GlcNAc(b1-3)Gal(b1-4)GlcNAc(b1-3)Gal(b1-4)GlcNAc(b1-6)]Man(a1-6)[Gal(b1-3)GlcNAc(b1-3)Gal(b1-4)GlcNAc(b1-3)Gal(b1-4)GlcNAc(b1-2)Man(a1-3)]Man(b1-4)GlcNAc(b1-4)[Fuc(a1-6)]GlcNAc
# Procedure, shortened: as §1
# [12] = target: Gal(b1-3)GlcNAc(b1-6)[Gal(b1-3)]GalNAc
# Procedure, shortened: as §1
# [13] = target: Gal(b1-3)[Fuc(a1-4)]GlcNAc(b1-2)Man(a1-3)[Gal(b1-3)[Fuc(a1-4)]GlcNAc(b1-2)Man(a1-6)]Man(b1-4)GlcNAc(b1-4)[Fuc(a1-6)]GlcNAc
# Procedure, shortened: as §1
# [14] = target: Gal(b1-3)[Fuc(a1-4)]GlcNAc(b1-6)GalNAc
# Procedure, shortened: as §1
# [15] = target: Gal(b1-4)GlcNAc(b1-2)Man(a1-6)[GlcNAc(b1-2)Man(a1-3)]Man(b1-4)GlcNAc(b1-4)GlcNAc
# Procedure, shortened: as §1
# [16] = target: Gal(b1-4)GlcNAc(b1-3)Gal(b1-4)Glc
# Procedure, shortened: as §1
# [17] = target: Gal(b1-4)GlcNAc(b1-3)Gal(b1-4)GlcNAc(b1-2)Man(a1-3)[Gal(b1-4)GlcNAc(b1-3)Gal(b1-4)GlcNAc(b1-2)Man(a1-6)]Man(b1-4)GlcNAc(b1-4)GlcNAc
# Procedure, shortened: as §1
# [18] = target: Gal(b1-4)GlcNAc(b1-3)Gal(b1-4)GlcNAc(b1-3)Gal(b1-4)GlcNAc(b1-3)Gal(b1-4)GlcNAc(b1-2)Man(a1-3)[Gal(b1-4)GlcNAc(b1-3)Gal(b1-4)GlcNAc(b1-3)Gal(b1-4)GlcNAc(b1-3)Gal(b1-4)GlcNAc(b1-2)Man(a1-6)]Man(b1-4)GlcNAc(b1-4)[Fuc(a1-6)]GlcNAc
# Procedure, shortened: as §1
# [19] = target: Gal(b1-4)GlcNAc(b1-3)GalNAc
# Procedure, shortened: as §1
# Gal3S(b1-4)Glc6S = target: Gal3S(b1-4)Glc6S
# Procedure, shortened: as §1
# [20] = target: Gal3S(b1-4)[Fuc(a1-3)]Glc6S
# Procedure, shortened: as §1
# [21] = target: GalNAc(b1-3)Gal(a1-4)Gal(b1-4)GlcNAc
# Procedure, shortened: as §1
# GalNAc(b1-4)GlcNAc = target: GalNAc(b1-4)GlcNAc
# Procedure, shortened: as §1
# GalNAc4S6S(b1-4)GlcNAc = target: GalNAc4S6S(b1-4)GlcNAc
# Procedure, shortened: as §1
# [22] = target: GlcNAc(a1-3)Gal(b1-4)GlcNAc
# Procedure, shortened: as §1
# [23] = target: GlcNAc(a1-4)Gal(b1-4)GalNAc
# Procedure, shortened: as §1
# [24] = target: GlcNAc(b1-3)Gal(b1-4)GlcNAc(b1-6)[Gal(b1-3)]GalNAc
# Procedure, shortened: as §1
# [25] = target: GlcNAc(b1-4)GlcNAc(b1-4)GlcNAc
# Procedure, shortened: as §1
# Kdn(a2-6)Gal(b1-4)GlcNAc = target: Kdn(a2-6)Gal(b1-4)GlcNAc
# Procedure, shortened: as §1
# [26] = target: Man(a1-2)Man(a1-6)[Man(a1-3)]Man(a1-6)[Man(a1-2)Man(a1-2)Man(a1-3)]Man(b1-4)GlcNAc(b1-4)GlcNAc
# Procedure, shortened: as §1
# [27] = target: Neu5Ac(a2-3)Gal(b1-4)GlcNAc(b1-2)Man(a1-3)[Neu5Ac(a2-3)Gal(b1-4)GlcNAc(b1-2)Man(a1-6)]Man(b1-4)GlcNAc(b1-4)GlcNAc
# Procedure, shortened: as §1
# [28] = target: Neu5Ac(a2-3)Gal(b1-4)GlcNAc(b1-3)[Neu5Ac(a2-3)Gal(b1-4)GlcNAc(b1-6)]GalNAc
# Procedure, shortened: as §1
# [29] = target: Neu5Ac(a2-3)Gal(b1-4)GlcNAc(b1-6)GalNAc
# Procedure, shortened: as §1
# [30] = target: Neu5Ac(a2-3)Gal(b1-4)GlcNAc6S
# Procedure, shortened: as §1
# [31] = target: Neu5Ac(a2-3)[GalNAc(b1-4)]Gal(b1-4)GlcNAc
# Procedure, shortened: as §1
# [32] = target: Neu5Ac(a2-8)Neu5Ac(a2-3)Gal(b1-4)Glc
# Procedure, shortened: as §1
# [33] = target: Neu5Ac(b2-6)Gal(b1-4)GlcNAc
# Procedure, shortened: as §1
# [34] = target: Neu5Gc(b2-6)Gal(b1-4)GlcNAc
# Procedure, shortened: as §1
binder,measurement,setting,value
"AT1G15820(2) (Arabidopsis thaliana), Q9LMQ2 (protein) MAMAVSGAVLSGLGSSFLTGGKRGATALASGVGTGAQRVGRKTLIVAAAAAQPKKSWIPAVKGGGNFLDPEWLDGSLPGDFGFDPLGLGKDPAFLKWYREAELIHGRWAMAAVLGIFVGQAWSGVAWFEAGAQPDAIAPFSFGSLLGTQLLLMGWVESKRWVDFFNPDSQSVEWATPWSKTAENFANYTGDQGYPGGRFFDPLGLAGKNRDGVYEPDFEKLERLKLAEIKHSRLAMVAMLIFYFEAGQGKTPLGALGL",glycan array binding signal (z-score),[1],-0.613
same,glycan array binding signal (z-score),[2],-0.022
same,glycan array binding signal (z-score),[3],1.93
same,glycan array binding signal (z-score),[4],-0.507
same,glycan array binding signal (z-score),[5],6.82
same,glycan array binding signal (z-score),[6],1.79
same,glycan array binding signal (z-score),Gal(a1-3)GalNAc,3.12
same,glycan array binding signal (z-score),[7],9.8
same,glycan array binding signal (z-score),Gal(a1-4)Gal(b1-4)Glc,2.16
same,glycan array binding signal (z-score),Gal(b1-2)Gal,0.453
same,glycan array binding signal (z-score),[8],2.89
same,glycan array binding signal (z-score),Gal(b1-3)GlcNAc,0.12
same,glycan array binding signal (z-score),[9],0.477
same,glycan array binding signal (z-score),[10],-0.032
same,glycan array binding signal (z-score),[11],1.41
same,glycan array binding signal (z-score),[12],0.112
same,glycan array binding signal (z-score),[13],-0.308
same,glycan array binding signal (z-score),[14],-0.229
same,glycan array binding signal (z-score),[15],0.324
same,glycan array binding signal (z-score),[16],-0.362
same,glycan array binding signal (z-score),[17],0.779
same,glycan array binding signal (z-score),[18],0.197
same,glycan array binding signal (z-score),[19],-0.445
same,glycan array binding signal (z-score),Gal3S(b1-4)Glc6S,0.421
same,glycan array binding signal (z-score),[20],1.96
same,glycan array binding signal (z-score),[21],3.99
same,glycan array binding signal (z-score),GalNAc(b1-4)GlcNAc,8.56
same,glycan array binding signal (z-score),GalNAc4S6S(b1-4)GlcNAc,-0.032
same,glycan array binding signal (z-score),[22],-0.384
same,glycan array binding signal (z-score),[23],0.069
same,glycan array binding signal (z-score),[24],-0.16
same,glycan array binding signal (z-score),[25],-0.425
same,glycan array binding signal (z-score),Kdn(a2-6)Gal(b1-4)GlcNAc,-0.581
same,glycan array binding signal (z-score),[26],-0.821
same,glycan array binding signal (z-score),[27],-0.363
same,glycan array binding signal (z-score),[28],0.172
same,glycan array binding signal (z-score),[29],-0.315
same,glycan array binding signal (z-score),[30],-0.028
same,glycan array binding signal (z-score),[31],-0.469
same,glycan array binding signal (z-score),[32],-0.326
same,glycan array binding signal (z-score),[33],-0.408
same,glycan array binding signal (z-score),[34],-0.566
